Where “and” joins values, the source holds several entries; their conditions need not be identical. Identical values can stand only once. This is part of a sample that, as a whole, favours compounds with a hit. Of some 83,000 tested, about 20% had one in any assay.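 Note: values are percent growth. 100 is the growth of untreated cells, values between 100 and 0 indicate rising inhibition; between -100 and 0 indicates cell death.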 A number with no mark means an inactive call. Calls of active or inactive are those of the source. Rule for the calls: active = growth percent below 10; inactive = the rest. Where a SMILES comes first, the peptide text is derived from it. The star is where a group is joined. Trt = c1ccc(C(c2ccccc2)(c2ccccc2)*)cc1; Cbz = O=C(OCc1ccccc1)*

One experiment concerns OVCAR-4 ovarian. As to the kind of experiment: NCI-60 one-dose screen, 48 h (100 = growth as untreated, 0 = no growth, -100 = all killed). Particulars: 10 µM unless noted.
For `COc1cc(/C=C/C(C)=O)ccc1O`, the growth was 108% and 103%.

As to `CC(C)(C)CC(C)(C)c1ccc(OCCSC(=N)N)cc1`, the growth is 41.2%.

On to `COc1ccc(N=N/N=c2\sc3cc(OC)ccc3n2C)cc1`, for which the growth was 108%.

On to `O=C(Oc1cccc2cccnc12)c1ccccc1`, for which the growth was 84.6% and 116%.

With `S=C(NCCNC(=S)[S][Sn]([c]1ccccc1)([c]1ccccc1)[c]1ccccc1)[S][Sn]([c]1ccccc1)([c]1ccccc1)[c]1ccccc1`, the growth is -100% (active).

As to `C[N+](C)=c1ccc2nc3c(cc(NCCCNc4cc5oc6cc(=[N+](C)C)ccc-6nc5c5ccccc45)c4ccccc43)oc-2c1`, the growth was -100% (active).

As to `C[n+]1c(/C=C/c2ccc([N+](=O)[O-])cc2)ccc2ccccc21`, the growth was 105%.

With `CCC(CCCN(CC)CCc1ccccc1)OC(=O)c1cc(OC)c(OC)c(OC)c1` (centres undefined), the growth is 82.6%.

With `O=C(/C=C\c1ccccc1)N1c2ccccc2CC1c1c[nH]c2ccccc12` (centres undefined), the growth was 62%.

For the molecule `OC(CNc1ccnc2cc(Cl)ccc12)CNc1ccnc2cc(Cl)ccc12`, the growth is 48%.

`COC(=O)c1nc(=S)[nH]c(C(=O)OC)c1C(=O)c1ccccn1`: the growth was 25.3%.

For the molecule `Cc1ccc(N=C=C(c2ccccc2)c2ccccc2)cc1`, the growth was 103%.

Turning to `NC(=S)N/N=C/c1ccc(Cl)s1`, the growth was 109%.

Regarding `O=[N+]([O-])c1ccc2c(N=Nc3ccc4ccccc4c3O)c(O)cc(S(=O)(=O)O)c2c1`, the growth is 63%.

On to `CC(=Nc1ccc(N(C)C)cc1)c1ccccc1`, for which the growth was 69.9%.

For the molecule `O=[N+]([O-])c1ccc(N=Nc2ccc(O)cc2O)cc1`, the growth is 48.4%.

In the case of `CCC(CC)COC(=O)c1ccc(O)c(O)c1`, the growth is 77.2%.

Regarding `CCC(c1cccc(O)c1)C(CC)c1cccc(O)c1` (centres undefined), the growth is 67.6%.

Turning to `COC(=O)C(CSC(c1ccccc1)(c1ccccc1)c1ccccc1)NC(=O)C(CC(N)=O)NC(=O)OCc1ccccc1` (stereo not drawn) (Cbz-Asn-Cys(Trt)-OMe; configuration not given here), the growth is 39.5%.

Consider `CCC(=O)Sc1ccccc1C(=O)Nc1ccc(Cl)cc1`, for which the growth was 44.5%.

Regarding `Nc1ncnc2c1ncn2C1OC(CO)C(O)C1O` (centres undefined), the growth is 123% and 83.8% and 91.7%.

With `Cc1ccc2c(ccc3c[n+]4c5ccccc5ccc4n32)c1`, the growth is -35.4% (active).

In the case of `O=C(Nc1ccc(F)cc1)ON=C1CCCCC1`, the growth is 99.1% [100 µM].

Consider `CC1=CC(O)C2CC1C2(C)C` (centres undefined), for which the growth was 99.7% and 108%.

Take `O=C(CC1(O)C(=O)Nc2c(Cl)ccc(Cl)c21)c1ccc(Cl)cc1Cl` (centres undefined): the growth was 87.9%.

As for `O=C1N[C@H]2[C@H](CS[C@H]2CCCCC(=O)N(CCP(c2ccccc2)c2ccccc2)CCP(c2ccccc2)c2ccccc2)N1`, the growth was 87.9%.

Turning to `C=C(Cl)C(=NC(C)(C)C)Nc1ccccc1C`, the growth was 91.7%.

Take `Cc1ccnc(NC(c2ccccc2)c2ccc3cccnc3c2O)c1` (centres undefined): the growth was 20.6%.

With `Cc1cc2nc(CS)[nH]c2cc1C`, the growth is 85.5%.

Consider `O=C(O)C1C2CC3C(OC(=O)C31)C2Br` (centres undefined), for which the growth is 114% and 89.8%.

On to `Cc1ccnc2c1ccc1c(C)ccnc12`, for which the growth was 24.1%.

On to `COc1ccccc1/C=C\C(=O)c1ccccc1`, for which the growth is 81.2%.

The next experiment concerns SK-OV-3 ovarian. The description is as above. Particulars: 10 µM unless noted.
On to `COc1cc(/C=C/C(C)=O)ccc1O`, for which the growth was 94% and 112%.

Turning to `CC(C)(C)CC(C)(C)c1ccc(OCCSC(=N)N)cc1`, the growth is 89.6%.

Take `COc1ccc(N=N/N=c2\sc3cc(OC)ccc3n2C)cc1`: the growth is 86.3%.

On to `O=C(Oc1cccc2cccnc12)c1ccccc1`, for which the growth was 106%.

On to `S=C(NCCNC(=S)[S][Sn]([c]1ccccc1)([c]1ccccc1)[c]1ccccc1)[S][Sn]([c]1ccccc1)([c]1ccccc1)[c]1ccccc1`, for which the growth is -100% (active).

On to `C[N+](C)=c1ccc2nc3c(cc(NCCCNc4cc5oc6cc(=[N+](C)C)ccc-6nc5c5ccccc45)c4ccccc43)oc-2c1`, for which the growth was 90.1%.

In the case of `C[n+]1c(/C=C/c2ccc([N+](=O)[O-])cc2)ccc2ccccc21`, the growth was 109%.

For `CCC(CCCN(CC)CCc1ccccc1)OC(=O)c1cc(OC)c(OC)c(OC)c1` (centres undefined), the growth was 83.5%.

In the case of `O=C(/C=C\c1ccccc1)N1c2ccccc2CC1c1c[nH]c2ccccc12` (centres undefined), the growth was 60.5%.

As to `OC(CNc1ccnc2cc(Cl)ccc12)CNc1ccnc2cc(Cl)ccc12`, the growth was 113%.

Turning to `COC(=O)c1nc(=S)[nH]c(C(=O)OC)c1C(=O)c1ccccn1`, the growth was 63.2%.

Turning to `Cc1ccc(N=C=C(c2ccccc2)c2ccccc2)cc1`, the growth was 112%.

Take `NC(=S)N/N=C/c1ccc(Cl)s1`: the growth is 109%.

In the case of `O=[N+]([O-])c1ccc2c(N=Nc3ccc4ccccc4c3O)c(O)cc(S(=O)(=O)O)c2c1`, the growth is 90%.

`CC(=Nc1ccc(N(C)C)cc1)c1ccccc1`: the growth was 73%.

Consider `O=[N+]([O-])c1ccc(N=Nc2ccc(O)cc2O)cc1`, for which the growth was 87%.

For `CCC(CC)COC(=O)c1ccc(O)c(O)c1`, the growth was 67%.

As to `CCC(c1cccc(O)c1)C(CC)c1cccc(O)c1` (centres undefined), the growth was 76.5%.

For the molecule `COC(=O)C(CSC(c1ccccc1)(c1ccccc1)c1ccccc1)NC(=O)C(CC(N)=O)NC(=O)OCc1ccccc1` (stereo not drawn) (Cbz-Asn-Cys(Trt)-OMe; configuration not given here), the growth was 14.2%.

For `CCC(=O)Sc1ccccc1C(=O)Nc1ccc(Cl)cc1`, the growth was 87.3%.

Turning to `Nc1ncnc2c1ncn2C1OC(CO)C(O)C1O` (centres undefined), the growth was 104% and 100%.

Take `Cc1ccc2c(ccc3c[n+]4c5ccccc5ccc4n32)c1`: the growth is 0.442% (active).

On to `O=C(Nc1ccc(F)cc1)ON=C1CCCCC1`, for which the growth is 129% [100 µM].

As for `CC1=CC(O)C2CC1C2(C)C` (centres undefined), the growth is 94.3% and 104%.

Take `O=C(CC1(O)C(=O)Nc2c(Cl)ccc(Cl)c21)c1ccc(Cl)cc1Cl` (centres undefined): the growth is 84.9%.

Regarding `O=C1N[C@H]2[C@H](CS[C@H]2CCCCC(=O)N(CCP(c2ccccc2)c2ccccc2)CCP(c2ccccc2)c2ccccc2)N1`, the growth was 111%.

Regarding `C=C(Cl)C(=NC(C)(C)C)Nc1ccccc1C`, the growth is 105%.

With `Cc1ccnc(NC(c2ccccc2)c2ccc3cccnc3c2O)c1` (centres undefined), the growth is 57.5%.

For the molecule `Cc1cc2nc(CS)[nH]c2cc1C`, the growth was 87.1%.

For `O=C(O)C1C2CC3C(OC(=O)C31)C2Br` (centres undefined), the growth is 95.8% and 105%.

On to `Cc1ccnc2c1ccc1c(C)ccnc12`, for which the growth was 3.59% (active).

Turning to `COc1ccccc1/C=C\C(=O)c1ccccc1`, the growth was 94.5%.

Source of the values: PubChem BioAssay (NCI).
